Results published in PubChem BioAssay (EPA / NIEHS).
Where “and” joins values, the source holds several entries; their conditions need not be identical. Identical values can stand only once. Inconclusive results are not listed. Some compounds were tested as several samples or in several runs, with calls that do not always agree. Calls of active or inactive are those of the source. Rule for the calls, unless noted: active = hit-call score of the fitted dose curve at least 0.9, where 1 is the maximum; inactive = score below 0.9.

How the values were obtained:
[1] = biological target: Estrogen receptor (Homo sapiens) (UniProt P03372); test: CCTE_Deisenroth_AIME_384WELL_LUC_Active: CCTE's 384-well Estrogen Receptor Transactivation Assay with AIME metabolic competence (ERTA luciferase; metabolism positive), Deisenroth Lab (AID 2284030; active = hit-call score of the fitted dose curve at least 0.9, where 1 is the maximum)
Sequence of Estrogen receptor (Homo sapiens) (P03372 whole entry, looked up): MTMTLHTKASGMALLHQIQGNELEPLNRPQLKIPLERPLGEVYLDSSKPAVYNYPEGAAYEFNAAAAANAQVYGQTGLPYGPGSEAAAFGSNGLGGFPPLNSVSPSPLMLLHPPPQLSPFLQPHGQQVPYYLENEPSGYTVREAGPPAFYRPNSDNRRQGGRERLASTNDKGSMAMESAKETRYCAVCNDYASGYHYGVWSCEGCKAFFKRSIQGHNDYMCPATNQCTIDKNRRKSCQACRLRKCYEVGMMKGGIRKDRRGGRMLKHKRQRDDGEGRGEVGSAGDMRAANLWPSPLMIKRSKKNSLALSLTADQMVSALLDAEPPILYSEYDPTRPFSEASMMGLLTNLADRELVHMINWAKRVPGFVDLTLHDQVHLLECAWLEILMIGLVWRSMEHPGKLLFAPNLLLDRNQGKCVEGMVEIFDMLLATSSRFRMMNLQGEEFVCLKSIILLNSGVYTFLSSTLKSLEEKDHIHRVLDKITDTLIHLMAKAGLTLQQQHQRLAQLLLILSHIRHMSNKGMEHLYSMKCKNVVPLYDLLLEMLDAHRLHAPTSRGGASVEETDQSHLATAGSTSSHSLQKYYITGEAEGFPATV
Summary of the method: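 Test chemicals (10-point series, 0.002 - 200 uM) were preincubated 2 hours with alginate-immobilized phenobarbital/beta-naphthoflavone-induced male Sprague Dawley rat liver S9; conditioned medium then went onto VM7Luc4E2 breast cells for 24 hour. Luciferase gain-of-signal fitted relative to 17beta-estradiol.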

[2] = CCTE_Deisenroth_AIME_384WELL_CTox_Active: Cytotoxicity Assessment (CTOX) in CCTE's 384-well Estrogen Receptor Transactivation Assay with AIME metabolic competence (metabolism positive), Deisenroth Lab (AID 2284037; active = hit-call score of the fitted dose curve at least 0.9, where 1 is the maximum;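 note: chemicals first conditioned 2 h by alginate-bound induced rat liver S9 before cells; activity means signal loss indicating cell death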)
Summary of the method: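 VM7Luc4E2 breast cells received medium pre-incubated 2 h with chemical over alginate microspheres holding induced male Sprague Dawley rat liver S9; viability read 24 h later by protease-substrate fluorescence. Loss of signal, bidirectional fit, 0.002–200 uM.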

[3] = CCTE_Deisenroth_AIME_384WELL_CTox_Inactive: Cytotoxicity Assessment (CTOX) in CCTE's 384-well Estrogen Receptor Transactivation Assay without AIME metabolic competence (metabolism negative), Deisenroth Lab (AID 2284039; active = hit-call score of the fitted dose curve at least 0.9, where 1 is the maximum;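 note: cell viability via live-cell protease substrate cleaved to fluorescent probe; cells exposed 24 h to medium preincubated 2 h with alginate-water beads without S9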)
Summary of the method: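 Metabolism-negative arm: chemicals (10-point, 0.002 - 200 uM) preincubated 2 h with alginate-water lids, medium moved onto VM7Luc4E2 cells for 24 h. Fluorescent live-cell protease readout; bidirectional curve fit.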

[4] = biological target: Estrogen receptor (Homo sapiens) (UniProt P03372); test: CCTE_Deisenroth_AIME_384WELL_LUC_Shift: CCTE's 384-well Estrogen Receptor Transactivation Assay with AIME metabolic competence data shift (ERTA luciferase; difference in metabolism positive and negative), Deisenroth Lab (AID 2284041);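 note: shift is response with S9 minus without S9 so positive means metabolism raised ER signal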
Summary of the method: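 Here, parent compounds undergo 2 h phase I metabolism by PB/BNF-induced rat S9 before 24 h transactivation in VM7Luc4E2 cells; the curve models S9-positive minus S9-negative response over a 10-point series.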

[5] = CCTE_Shafer_MEA_dev_firing_rate_mean: CCTE's Neural Network Formation Assay for Mean Firing Rate, Shafer Lab (AID 2284031);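 for AC50: curve fitted for loss of firing so AC50 reflects decreased mean firing rate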
Summary of the method: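 Developing rat cortical networks on MEA plates undergo 12-day compound exposure. Firing frequency, averaged across active electrodes, is integrated as area under the curve over four recording days, referenced to DMSO.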

[6] = CCTE_Shafer_MEA_dev_per_burst_spike_percent: CCTE's Neural Network Formation Assay for Percent of Spikes in a Burst, Shafer Lab (AID 2284032);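 note: fitted as a decrease in burst spike percentage below DMSO baseline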
Summary of the method: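 Rat primary cortical neurons on 16-electrode MEA wells, dosed from plating day 0 for 12 days with renewal on DIV 5 and 9; spikes-in-bursts percentage averaged over bursting electrodes, collapsed as AUC across days 5, 7, 9, 12; loss direction versus DMSO.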

[7] = CCTE_Shafer_MEA_dev_active_electrodes_number: CCTE's Neural Network Formation Assay for Number of Active Electrodes, Shafer Lab (AID 2284040; active = hit-call score of the fitted dose curve at least 0.9, where 1 is the maximum;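 note: potency for loss of active electrodes versus DMSO so lower counts are hits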)
Summary of the method: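 Rat cortical primary cultures, 1.5 x 10^5 cells/well, PEI-coated MEA, laminin drop. Continuous exposure DIV 0–12; full media/compound change DIV 5, 9. Readout: electrodes with mean firing ≥5 spikes/min; AUC across days; loss vs DMSO.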

[8] = CCTE_Shafer_MEA_dev_burst_rate: CCTE's Neural Network Formation Assay for Burst Rate, Shafer Lab (AID 2284042);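 for AC50: potency for loss of burst rate below DMSO control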
Summary of the method: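 Cells plated, treated day 0; recorded DIV 5, 7, 9, 12; fed and re-treated DIV 5, 9. Endpoint: bursts per recording time, active-electrode well mean, trapezoidal AUC, fitted in decreasing direction against DMSO baseline.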

[9] = CCTE_Shafer_MEA_dev_per_burst_interspike_interval: CCTE's Neural Network Formation Assay for Burst Interspike Interval, Shafer Lab (AID 2284044);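 note: mean spike spacing inside bursts as AUC over recordings on days 5 7 9 12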;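 for AC50: potency for a decrease of within-burst interspike interval below DMSO level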
Summary of the method: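 Rat cortical primary cultures, 16 electrodes/well; compound from plating, renewed with full media change DIV 5 and 9. Spikes via adaptive detector; per-burst ISI well-mean over active bursting electrodes; AUC of DIV 5/7/9/12 recordings; loss-direction fit vs DMSO.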

[10] = CCTE_Shafer_MEA_dev_burst_duration_mean: CCTE's Neural Network Formation Assay for Mean Burst Duration, Shafer Lab (AID 2284045);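 for AC50: curve fitted for loss meaning shorter burst duration than DMSO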
Summary of the method: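 Primary rat cortical neurons on PEI-coated 16-electrode MEA wells, exposed from plating through day 12 with compound renewed at DIV 5 and 9; spontaneous activity recorded days 5, 7, 9, 12. Well-mean burst duration collapsed as trapezoidal AUC, fitted for loss versus DMSO.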

[11] = CCTE_Shafer_MEA_dev_interburst_interval_mean: CCTE's Neural Network Formation Assay for Mean Interburst Interval, Shafer Lab (AID 2284046);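 note: well-mean interburst interval of bursting electrodes as AUC over four recording days; curve fitted for decrease in interburst interval relative to DMSO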
Summary of the method: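 Developing rat cortical networks on 48-well MEAs receive compound from the day of plating. Burst intervals from each active electrode are averaged per well, and AUC over the recording days is fitted in the negative direction against DMSO.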

[12] = CCTE_Shafer_MEA_dev_inter_network_spike_interval_mean: CCTE's Neural Network Formation Assay for Mean Inter-network Spike Interval, Shafer Lab (AID 2284047)
Summary of the method: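 Rat cortical cultures, 1.5 x 10^5 cells/well on 48-well MEA plates; continuous exposure days 0–12, medium and compound refreshed DIV 5, 9. Mean time between consecutive network-spike peaks; AUC across DIV 5/7/9/12; DMSO baseline, negative fitting direction.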

[13] = CCTE_Shafer_MEA_dev_network_spike_number: CCTE's Neural Network Formation Assay for Number of Network Spikes, Shafer Lab (AID 2284048);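 note: synchronized bursts across electrodes counted on days 5 7 9 12 and integrated as AUC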;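 for AC50: fit as a loss of signal meaning fewer network spikes than DMSO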
Summary of the method: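 Primary rat cortical neurons were seeded at 1.5 x 10^5 cells/well on PEI-coated 16-electrode MEA wells with laminin, exposed from plating day 0, compound renewed at DIV 5 and 9. Network spikes were recorded on days 5, 7, 9, 12 and summarized as trapezoidal AUC versus DMSO.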

[14] = CCTE_Shafer_MEA_dev_network_spike_peak: CCTE's Neural Network Formation Assay for Mean Number of Electrodes in Network Spike, Shafer Lab (AID 2284049);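 note: fitted for loss of signal meaning fewer electrodes in network spikes than DMSO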
Summary of the method: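 Continuous 12-day exposure of rat cortical cultures, starting at plating, on MEA plates. Endpoint: electrodes participating in network-spike peaks, AUC across DIV 5–12, DMSO as negative control.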

[15] = CCTE_Shafer_MEA_dev_per_network_spike_spike_number_mean: CCTE's Neural Network Formation Assay for Mean Number of Spikes in a Network Spike, Shafer Lab (AID 2284053);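 note: fitted as decrease in spikes per network spike relative to DMSO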
Summary of the method: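 Continuous twelve-day exposure of developing rat cortical networks grown over 16 microelectrodes per well; spontaneous firing is captured at four time points, and the per-network-spike spike number is integrated over development by trapezoidal AUC.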

[16] = CCTE_Shafer_MEA_dev_per_network_spike_spike_percent: CCTE's Neural Network Formation Assay for Percent of Spikes in a Network Spike, Shafer Lab (AID 2284054)
Summary of the method: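 Primary rat cortical neurons on 16-electrode MEA wells (PEI-coated, laminin at plating), exposed from day 0 with renewal at DIV 5 and 9; spikes within 0.05 s of network-spike peaks over total spikes, AUC across days 5, 7, 9, 12.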

Measured: AC50

CCOCCOC(C)=O
inactive: [1] | [2] | [3] | [4]

C[C@]12CCC(=O)C=C1CC[C@@H]1[C@@H]2CC[C@]2(C)C(=O)CC[C@@H]12
inactive: [1] | [2] | [3] | [4]

CCOP(=S)(OCC)SCSC(C)(C)C
active: [5] 23.4 µM | [6] 23.1 µM and 27.1 µM | [7] 18.2 µM and 16.1 µM | [8] 23.2 µM | [9] 17.4 µM | [10] 23.5 µM | [11] 23 µM and 28.4 µM | [13] 18.9 µM | [14] 23.1 µM and 13.9 µM | [15] 23.4 µM and 17.1 µM | [16] 23.1 µM and 28.7 µM
inactive: [5] | [8] | [9] | [10] | [12] | [13]

CCCCCCOC(=O)c1ccccc1C(=O)OCCCCCC
inactive: [1] | [4]

Sc1ccccc1
inactive: [1] | [4]

Cc1cccc([N+](=O)[O-])c1
inactive: [1] | [2] | [3] | [4]

Clc1ccc(Cl)cc1
inactive: [1] | [3] | [4]

C=CC(=O)NCNC(=O)C=C
inactive: [1] | [2] | [4]
active: [3] 19.8 µM
